What all share (assay): yeast three-hybrid, YBZ-1, SC-Leu-His + 0.5 mM 3-AT, 4 days
What all share (conditions): tags: N-Gal4 AD-HA kept; label: inside an RPR1-promoter hybrid RNA with tandem MS2 sites; ssRNA

One test concerns the target PUM1 PUF domain R8-RHK (Homo sapiens, UniProt Q14671 828-1176, N1122R;Y1123H;Q1126K). The method, boiled down:
(§1)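 Pumilio-1 PUF domain libraries, randomized at the three base-contacting residues of each repeat, were co-expressed with matching RNA elements from a centromeric plasmid in strain YBZ-1, which carries a LexA–MS2 coat fusion and a HIS3 reporter. Transformants grew for four days on SC-Leu (input) or on SC-Leu-His + 0.5 mM 3-AT (selection), and the repeat regions were PCR-amplified and Illumina-sequenced. The interaction score is the log change in variant frequency from input to selection. That logarithm is base 2, with a pseudocount of 1 where a variant was absent.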

The target of a further test is PUM1 PUF domain R1-CCK (Homo sapiens, UniProt Q14671 828-1176, S863C;R864C;Q867K). The method, boiled down:
as §1

In another test the target is PUM1 PUF domain R8-KFS (Homo sapiens, UniProt Q14671 828-1176, N1122K;Y1123F;Q1126S). The essentials: as §1
The target of a further test is PUM1 PUF domain R3-VFW (Homo sapiens, UniProt Q14671 828-1176, C935V;R936F;Q939W). The method, boiled down: as §1
Another test concerns the target PUM1 PUF domain R3-RTK (Homo sapiens, UniProt Q14671 828-1176, C935R;R936T;Q939K). The method, boiled down: as §1
The next test deals with PUM1 PUF domain R4-PHT (Homo sapiens, UniProt Q14671 828-1176, N971P;Q975T). The essentials:
as §1

The target in another test is PUM1 PUF domain R5-PLK (Homo sapiens, UniProt Q14671 828-1176, C1007P;R1008L;Q1011K). The essentials:
as §1

In a further test the target is PUM1 PUF domain R5-TRS (Homo sapiens, UniProt Q14671 828-1176, C1007T;Q1011S). The method, boiled down: as §1
A further test has as its target T1, PUM1 PUF domain R6-CFM (Homo sapiens, UniProt Q14671 828-1176, N1043C;Y1044F;Q1047M).
T1 sequence: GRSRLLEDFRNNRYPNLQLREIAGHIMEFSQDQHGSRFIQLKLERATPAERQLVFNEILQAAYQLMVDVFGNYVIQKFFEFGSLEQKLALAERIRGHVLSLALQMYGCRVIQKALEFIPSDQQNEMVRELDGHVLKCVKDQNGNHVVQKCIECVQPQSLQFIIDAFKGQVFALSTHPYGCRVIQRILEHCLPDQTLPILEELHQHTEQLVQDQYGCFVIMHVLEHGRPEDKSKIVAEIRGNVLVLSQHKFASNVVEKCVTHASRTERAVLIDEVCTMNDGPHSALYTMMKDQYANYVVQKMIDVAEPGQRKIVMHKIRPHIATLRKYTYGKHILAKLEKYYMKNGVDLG
The method, boiled down:
as §1

The target of the next test is PUM1 PUF domain R3-LYM (Homo sapiens, UniProt Q14671 828-1176, C935L;R936Y;Q939M). The essentials: as §1

The source of these data is publication PMC8384837, “Expanding the binding specificity for RNA recognition by a PUF domain”.

Regarding “GGCUAGAACUAGUGGAUCCCCCGGCGCCCGGCGGCUCGAGCCCGGGUAAGGGUAAAUAGUCUGCAUGCCGCCGGGCGCCAUGCCUGCAGGUCGACUCUAGAAAACAUG”, in the test with PUM1 PUF domain R8-RHK, the binding signal was 3.54 log2 enrichment (interaction score).
On to “GGCUAGAACUAGUGGAUCCCCCGGCGCCCGGCGGCUCGAGCCCGGGUAAGUGUAAAUUGUCUGCAUGCCGCCGGGCGCCAUGCCUGCAGGUCGACUCUAGAAAACAUG”, for which, in the test with PUM1 PUF domain R1-CCK, the binding signal is 2.6 log2 enrichment (interaction score).
As to “GGCUAGAACUAGUGGAUCCCCCGGCGCCCGGCGGCUCGAGCCCGGGUAAGCGUAAAUAGUCUGCAUGCCGCCGGGCGCCAUGCCUGCAGGUCGACUCUAGAAAACAUG”, the binding signal with PUM1 PUF domain R8-KFS was 3.24 log2 enrichment (interaction score); with PUM1 PUF domain R8-RHK, 3.29 log2 enrichment (interaction score).
For the sequence “GGCUAGAACUAGUGGAUCCCCCGGCGCCCGGCGGCUCGAGCCCGGGUAAGUGUAAUUAGUCUGCAUGCCGCCGGGCGCCAUGCCUGCAGGUCGACUCUAGAAAACAUG”, the binding signal with PUM1 PUF domain R3-VFW is 5.01 log2 enrichment (interaction score); with PUM1 PUF domain R3-RTK, 4.87 log2 enrichment (interaction score).
Regarding “GGCUAGAACUAGUGGAUCCCCCGGCGCCCGGCGGCUCGAGCCCGGGUAAGUGUACAUAGUCUGCAUGCCGCCGGGCGCCAUGCCUGCAGGUCGACUCUAGAAAACAUG”, in the test with PUM1 PUF domain R4-PHT, the binding signal was 2.45 log2 enrichment (interaction score).
On to “GGCUAGAACUAGUGGAUCCCCCGGCGCCCGGCGGCUCGAGCCCGGGUAAGUGUUAAUAGUCUGCAUGCCGCCGGGCGCCAUGCCUGCAGGUCGACUCUAGAAAACAUG”, for which the binding signal in the test with PUM1 PUF domain R5-PLK was 2.84 log2 enrichment (interaction score); with PUM1 PUF domain R5-TRS, 3.03 log2 enrichment (interaction score).
On to “GGCUAGAACUAGUGGAUCCCCCGGCGCCCGGCGGCUCGAGCCCGGGUAAGUGUAAAUAGUCUGCAUGCCGCCGGGCGCCAUGCCUGCAGGUCGACUCUAGAAAACAUG”, for which the binding signal was 6.07 log2 enrichment (interaction score) with PUM1 PUF domain R4-PHT; 3.02 log2 enrichment (interaction score) with PUM1 PUF domain R6-CFM; 4.11 log2 enrichment (interaction score) with PUM1 PUF domain R3-LYM; 2.95 log2 enrichment (interaction score) in the test with PUM1 PUF domain R8-RHK; 2.85 log2 enrichment (interaction score) with PUM1 PUF domain R5-TRS; 4.87 log2 enrichment (interaction score) with PUM1 PUF domain R3-VFW.
In the case of “GGCUAGAACUAGUGGAUCCCCCGGCGCCCGGCGGCUCGAGCCCGGGUAAGUGUGAAUAGUCUGCAUGCCGCCGGGCGCCAUGCCUGCAGGUCGACUCUAGAAAACAUG”, the binding signal with PUM1 PUF domain R5-TRS is 2.97 log2 enrichment (interaction score).
